Experimental findings from PubChem BioAssay (NCI) are described below.

Compounds without any hit were thinned out: in the full panel of roughly 83,000, 20% have a hit.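 Negative percent growth values reflect cell death: -40 means 40% of the cells present at the start died, and -100 means all died.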 Values without a mark were called inactive. The source made the active and inactive calls. Rule for the calls: active = growth percent below 10; inactive = the rest.

Test systems include HCT-15 colon; HT29 colon; SNB-75 CNS; SNB-19 CNS; U251 CNS; PC-3 prostate; SK-MEL-5 melanoma; UACC-62 melanoma; LOX IMVI melanoma; SK-MEL-28 melanoma; SK-MEL-2 melanoma; EKVX NSCLC; SN12C renal; UO-31 renal; TK-10 renal; ACHN renal; CAKI-1 renal; A498 renal; CCRF-CEM leukemia; MOLT-4 leukemia.
What all share (experiment): NCI-60 one-dose screen, 48 h (100 = growth as untreated, 0 = no growth, -100 = all killed)
What all share (conditions): 10 µM

For `Cc1ccc(/C(CSc2nnc(-c3c[nH]c4ccccc34)n2-c2ccccc2)=N/O)cc1`, the growth in the assay on HCT-15 colon is -62.4% (active); with HT29 colon, 6.35% (active); with SNB-75 CNS it was -44.2% (active); in the assay on SNB-19 CNS it was -18.5% (active); in the assay on U251 CNS it was 10.4%; in the assay with PC-3 prostate it was -46.5% (active). Moreover, the growth with SK-MEL-5 melanoma was 34.1%; in the assay on UACC-62 melanoma, -52.6% (active); in the assay with LOX IMVI melanoma, -88.2% (active); in the assay on SK-MEL-28 melanoma it was 62.5%; in the assay on SK-MEL-2 melanoma, 62.7%; in the assay with EKVX NSCLC, 28.3%. Besides, the growth was -36.7% (active) in the assay with SN12C renal; 6.45% (active) in the assay with UO-31 renal; -65.1% (active) with TK-10 renal; -61.7% (active) with ACHN renal; -27.4% (active) in the assay on CAKI-1 renal; 91.9% in the assay on A498 renal. The growth in the assay with CCRF-CEM leukemia was -35% (active); in the assay on MOLT-4 leukemia, -27.8% (active).

As to `CN1CCN(Cc2ccc(NC(=O)c3cncc(C#Cc4cnc5ccc(N[C@H]6CCOC6)nn45)c3)cc2C(F)(F)F)CC1`, the growth with HCT-15 colon was -84.3% (active); with HT29 colon it was -33.2% (active); in the assay on SNB-75 CNS, -98% (active); in the assay on SNB-19 CNS, -98.8% (active); with U251 CNS, -79.7% (active); in the assay with PC-3 prostate it was -20.7% (active). Besides, the growth is -100% (active) with SK-MEL-5 melanoma; -93.3% (active) with UACC-62 melanoma; -99.1% (active) in the assay with LOX IMVI melanoma; -92.8% (active) in the assay with SK-MEL-28 melanoma; -94.3% (active) with SK-MEL-2 melanoma; -99.4% (active) in the assay on EKVX NSCLC. Besides, the growth in the assay on SN12C renal was -93.1% (active); with UO-31 renal it was -95.6% (active); with TK-10 renal, -69.8% (active); in the assay on ACHN renal, -100% (active); in the assay on CAKI-1 renal, -96.7% (active); in the assay on A498 renal, -94.7% (active). Further, the growth is -2.23% (active) in the assay on CCRF-CEM leukemia and -9.84% (active) in the assay with MOLT-4 leukemia.

As to `N#Cc1ccc(NC(=O)CSc2ccc(-c3ccc(Br)cc3)nn2)cc1`, the growth was 72.7% with HCT-15 colon; 84.1% with HT29 colon; 76% with SNB-75 CNS; 64% in the assay with SNB-19 CNS; 87.7% with U251 CNS; 58.6% with PC-3 prostate. Also, the growth in the assay with SK-MEL-5 melanoma was 4.86% (active); in the assay on UACC-62 melanoma it was 29.9%; in the assay with LOX IMVI melanoma, 52.8%; in the assay with SK-MEL-28 melanoma, 62.4%; in the assay on SK-MEL-2 melanoma, 57.9%; in the assay with EKVX NSCLC, 72.4%. Moreover, the growth with SN12C renal is 73.5%; in the assay with UO-31 renal it was 54.6%; with TK-10 renal, 103%; with ACHN renal, 64.5%; with CAKI-1 renal, 67.2%; with A498 renal, 89.4%. The results for the growth in the assay on CCRF-CEM leukemia and in the assay with MOLT-4 leukemia were 57.9% and 42.6%, respectively.

Take `CC1CC(c2ccc(N(C)C)cc2)=NN1c1nc(O)c(C2=c3cc(Br)ccc3=NC2=O)s1` (stereo not given): the growth in the assay with HCT-15 colon is 50.5%; with HT29 colon, 83.5%; in the assay on SNB-75 CNS, 89.9%; in the assay on SNB-19 CNS it was 94.7%; with U251 CNS, 69.9%; in the assay with PC-3 prostate, 53.2%. Also, the growth in the assay with SK-MEL-5 melanoma was 73.5%; with UACC-62 melanoma it was 98.5%; in the assay with LOX IMVI melanoma, -46.1% (active); in the assay on SK-MEL-28 melanoma, 110%; in the assay on SK-MEL-2 melanoma, 98.9%; in the assay with EKVX NSCLC it was 61.9%. Moreover, the growth in the assay with SN12C renal is 106%; in the assay on UO-31 renal, 78.3%; with TK-10 renal, 94.4%; in the assay on ACHN renal, 92.2%; in the assay with CAKI-1 renal, 101%; in the assay on A498 renal, 103%. Besides, the growth in the assay on CCRF-CEM leukemia is 29.8%; in the assay with MOLT-4 leukemia, 70.5%.

With `COc1cc(C2CC(c3ccc(C)cc3)=Nc3c(N)nc(N)nc3N2)ccc1Oc1nc(Nc2ccc(F)cc2)nc(N(C)C)n1` (stereo not given), the growth in the assay with HCT-15 colon is 14.9%; with HT29 colon, 9.46% (active); in the assay on SNB-75 CNS it was 104%; in the assay with SNB-19 CNS, 66.7%; in the assay with U251 CNS, 52.2%; in the assay on PC-3 prostate, 45.6%. The growth in the assay on SK-MEL-5 melanoma is -100% (active); in the assay with UACC-62 melanoma it was 77.7%; in the assay with LOX IMVI melanoma it was -77.8% (active); in the assay on SK-MEL-28 melanoma, 88.3%; in the assay on SK-MEL-2 melanoma, 72.9%; in the assay with EKVX NSCLC it was 70.1%. Further, the growth was 68.6% in the assay with SN12C renal; 53.3% with UO-31 renal; 101% in the assay on TK-10 renal; 47.1% in the assay on ACHN renal; 49.4% in the assay with CAKI-1 renal; 96.5% in the assay on A498 renal. The growth in the assay on CCRF-CEM leukemia was 47.1%; in the assay on MOLT-4 leukemia, 13.2%.

Consider `COC[C@@H](CC(C)C)N=C1NC(=O)/C(=C/c2ccc3ncoc3c2)N1`, for which the growth is 1.92% (active) in the assay on HCT-15 colon; 8.17% (active) in the assay with HT29 colon; -9.28% (active) in the assay on SNB-75 CNS; 17.5% in the assay on SNB-19 CNS; 16.4% in the assay on U251 CNS; 42.4% in the assay with PC-3 prostate. The growth in the assay with SK-MEL-5 melanoma is 3.83% (active); with UACC-62 melanoma, -27.3% (active); in the assay with LOX IMVI melanoma it was 6.76% (active); in the assay with SK-MEL-28 melanoma, 0.832% (active); in the assay with SK-MEL-2 melanoma, -75.8% (active); with EKVX NSCLC, 18%. Moreover, the growth is 15.1% with SN12C renal; -8.68% (active) in the assay with UO-31 renal; 36.5% in the assay with TK-10 renal; 7.63% (active) in the assay with ACHN renal; 6.77% (active) in the assay on CAKI-1 renal; -9.51% (active) with A498 renal. The results for the growth in the assay on CCRF-CEM leukemia and with MOLT-4 leukemia were 15.2% and 11.3%, respectively.

As to `CC(C)CCSc1nc(NC2CC2)c(C#N)c(-c2ccc(C(C)C)cc2)n1`, the growth in the assay on HCT-15 colon is 106%; with HT29 colon, 108%; with SNB-75 CNS, 111%; in the assay with SNB-19 CNS, 98.6%; in the assay on U251 CNS, 106%; in the assay with PC-3 prostate, 106%. The growth in the assay with SK-MEL-5 melanoma was 102%; in the assay on UACC-62 melanoma, 98.3%; with LOX IMVI melanoma, 100%; in the assay with SK-MEL-28 melanoma, 110%; with SK-MEL-2 melanoma, 98.9%; in the assay with EKVX NSCLC it was 96.5%. The growth with SN12C renal is 106%; in the assay on UO-31 renal, 103%; in the assay with TK-10 renal it was 99.4%; in the assay with ACHN renal it was 108%; in the assay on CAKI-1 renal, 99.3%; in the assay with A498 renal, 109%. Also, the results for the growth with CCRF-CEM leukemia and with MOLT-4 leukemia were 95.4% and 98.9%, respectively.

As for `O=C(NO)c1ccc(Cn2ccc3c(Nc4ccccc4)ncnc32)cc1`, the growth was -55.5% (active) in the assay on HCT-15 colon; 8.25% (active) in the assay with HT29 colon; 44.3% in the assay with SNB-75 CNS; -30.4% (active) with SNB-19 CNS; -38.9% (active) in the assay with U251 CNS; 15% with PC-3 prostate. The growth in the assay on SK-MEL-5 melanoma was -67.2% (active); with UACC-62 melanoma it was -49.3% (active); in the assay with LOX IMVI melanoma, -91.9% (active); in the assay with SK-MEL-28 melanoma, 5.83% (active); in the assay on SK-MEL-2 melanoma, 8.71% (active); with EKVX NSCLC it was 23.6%. Moreover, the growth is 17.6% in the assay with SN12C renal; 9.48% (active) in the assay on UO-31 renal; 2.65% (active) in the assay with TK-10 renal; 1.86% (active) in the assay on ACHN renal; 10.7% in the assay on CAKI-1 renal; -14.2% (active) in the assay on A498 renal. For the same compound, the growth in the assay with CCRF-CEM leukemia is 18.2%; with MOLT-4 leukemia it was 7.84% (active).
